Measured values published in PubChem BioAssay.
For part of these data: Results with a measured potency or affinity are listed apart. Active and inactive are the calls of the source.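 The calls were made as follows, unless noted: active = primary screen hit whose fluorescence ratio, in both repeats, exceeds the weak agonist control mean by 3 SD; inactive = the rest.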

Tests used:
[1] = tested on: TRPC4 beta (transient receptor potential cation channel C4), mouse; experiment: activators of mouse TRPC4 channel, confirmation, cell-based, Fluo4 calcium, HEK293 TRPC4beta/mu-opioid, duplicates, 10 µM (AID 2426;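 active = fluorescence ratio normalized to control raised more than 50% in primary screen plus both repeat runs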); conditions: Fluo4 calcium fluorescence, at 10 µM; stronger effect = higher value
[2] = tested on: transient receptor potential cation channel C4 beta (TRPC4), mouse; experiment: activators of mouse TRPC4 channel, confirmation, cell-based, second round, Fluo4, HEK293 TRPC4beta/mu-opioid, 1 µM (AID 2461;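 active = primary screen active and over 50% activation in each of two duplicate runs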); conditions: Fluo4 calcium fluorescence, at 1 µM; stronger effect = higher value
[3] = tested on: TRPC4 (transient receptor potential cation channel C4 beta), mouse; experiment: positive allosteric modulators of mouse TRPC4, confirmation, cell-based, second round, Fluo-4, HEK293 TRPC4beta/mu-opioid, 1 µM (AID 2554); conditions: DAMGO EC20, Fluo-4 calcium flux, at 1 µM; stronger effect = higher value
[4] = tested on: TRPC4 beta (transient receptor potential cation channel C4), mouse; experiment: positive allosteric modulators of mouse TRPC4, confirmation, cell-based, Fluo-4, HEK293 TRPC4beta/mu-opioid (AID 2555;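 active = primary screen hit whose calcium fluorescence ratio, in both repeats, exceeds the weak agonist control mean by 3 SD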); conditions: DAMGO EC20, Fluo-4 calcium flux, at 10 µM; stronger effect = higher value
[5] = target: Short transient receptor potential channel 4 (Mus musculus) (UniProt Q9QUQ5); experiment: inhibitors of mouse TRPC4 channel, confirmation, cell-based, Fluo4, HEK293 TRPC4beta/mu-opioid (AID 2636;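 active = calcium signal cut by more than 3 SD below the full-agonist control yet still positive, in both repeats and the earlier primary screen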); conditions: DAMGO, Fluo4 calcium flux, at 10 µM; stronger effect = higher value
[6] = target: Short transient receptor potential channel 4 (Mus musculus) (UniProt Q9QUQ5); experiment: inhibitors of mouse TRPC4 channel, confirmation, cell-based, second round, Fluo4, HEK293 TRPC4beta/mu-opioid, 1 µM (AID 2637;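 active = calcium signal ratio cut to more than 3 SD under the fully stimulated control mean yet still positive, in both repeats and the primary screen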;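 as to inhibition: percent of integrated ratio relative to wells lacking test compound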); conditions: Fluo4 calcium flux, DAMGO, at 1 µM; stronger effect = higher value
[7] = target: Short transient receptor potential channel 4 (Mus musculus) (UniProt Q9QUQ5); experiment: mouse TRPC4 channel activators, dose response, cell-based, HEK293 TRPC4/mu-opioid, Fluo-4 calcium (AID 434937;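 active = primary screen activator hit with a dose response curve and TRPC4 channel activation at any tested dose; inactive = no activation, no dose response, or not a primary hit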)
[8] = target: Short transient receptor potential channel 4 (Mus musculus) (UniProt Q9QUQ5); experiment: TRPC4 positive allosteric modulators, dose response, cell-based, HEK293 TRPC4/mu-opioid, Fluo-4 calcium, EC20 DAMGO (AID 434941;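 active = earlier screen potentiator hit that boosts the TRPC4 ion channel at some dose, with a dose response; inactive = no potentiation, no dose response, or not a prior hit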;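 also: calcium entry triggered by an EC20 dose of DAMGO at the co-expressed mu-opioid receptor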)
[9] = target: Short transient receptor potential channel 6 (Mus musculus) (UniProt Q61143); experiment: inhibition of mouse TRPC6 channel, confirmation, selectivity assay for TRPC4 inhibitor project, cell-based, HEK293, membrane potential dye, duplicate (AID 434948;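 active = active in primary screen and both duplicates, each dropping signal beyond three positive-control SD with fluorescence still positive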); conditions: HEK293 TRPC6, membrane potential dye fluorescence, at 10 µM, stimulated with maximal-effect acetylcholine; stronger effect = higher value
[10] = target: Short transient receptor potential channel 6 (Mus musculus) (UniProt Q61143); experiment: activation of mouse TRPC6 channel, confirmation, selectivity assay for TRPC4 activator project, cell-based, HEK293, membrane potential dye, duplicate (AID 434950;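 active = membrane potential signal rise above negative control mean plus 3 SD in both duplicates, also active in the earlier TRPC4 screen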); conditions: HEK293 TRPC6, membrane potential fluorescence, at 10 µM; stronger effect = higher value
[11] = target: Short transient receptor potential channel 6 (Mus musculus) (UniProt Q61143); experiment: TRPC6 potentiation by TRPC4 potentiator hits, confirmation, selectivity assay for TRPC4 potentiator project, HEK293 cells, membrane potential dye, duplicate (AID 434952;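 active = compound raising the membrane signal above positive-control mean plus 3 SD in both repeats, and a primary screen hit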); conditions: HEK293 TRPC6, membrane potential dye fluorescence, at 10 µM, maximal acetylcholine added after compound; stronger effect = higher value
[12] = target: Short transient receptor potential channel 4 (Mus musculus) (UniProt Q9QUQ5); experiment: calcium flux activators in TRPC4/5HT1a cells, counter-screen for TRPC4 activator project, cell-based, second counter screen, HEK293 TRPC4/5HT1a, Fluo-4 (AID 434977;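 active = calcium signal rise above buffer-control mean plus 5 SD in both duplicates, and also a hit in the primary screen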); conditions: Fluo-4 calcium flux, at 10 µM; stronger effect = higher value
[13] = calcium flux inhibitors in TRPC4/5HT1a cells, confirmation, counter-screen for TRPC4 inhibitor project, cell-based, second counter screen, HEK293 TRPC4/5HT1a, Fluo-4 (AID 434978;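 active = primary screen active whose calcium signal fell more than 3 SD beyond the full-serotonin control mean in both duplicate plates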); conditions: Fluo-4 calcium flux, at 10 µM, serotonin added to trigger calcium flux; stronger effect = higher value
[14] = tested on: TRPC4 (mouse), co-expressed with 5HT1a in HEK293; experiment: calcium flux potentiators in TRPC4/5HT1a cells, confirmation, counter-screen for TRPC4 potentiator project, cell-based, second counter screen, HEK293 TRPC4/5HT1a, Fluo-4 (AID 434979;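 active = signal rise over 3 SD above mean of control wells given weak agonist, in both repeats and first screen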); conditions: Fluo-4 calcium flux, at 10 µM, serotonin added at its EC20 dose; stronger effect = higher value
[15] = calcium flux activation in mu-opioid HEK293 cells, confirmation, counter-screen for TRPC4 activator project, cell-based, HEK293 mu-opioid receptor line (AID 449723;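 active = hit in primary screen, with calcium signal over 5 SD above buffer well mean in both duplicates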;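 also: counter screen cells carry the mu-opioid receptor alone and lack TRPC4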); conditions: Fluo-4 calcium fluorescence, at 10 µM; stronger effect = higher value
[16] = calcium flux enhancement in mu-opioid HEK293 cells, confirmation, counter-screen for TRPC4 allosteric potentiator project, cell-based, HEK293 mu-opioid receptor line (AID 449724;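 active = calcium signal rise more than 3 SD above the low-dose agonist control mean, in both duplicate plates and the primary screen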); conditions: Fluo-4 calcium flux, at 10 µM, compound added before EC20 DAMGO stimulus; stronger effect = higher value

Measured: inhibition

Chain of Short transient receptor potential channel 6 (Mus musculus) (Q61143 whole entry, looked up): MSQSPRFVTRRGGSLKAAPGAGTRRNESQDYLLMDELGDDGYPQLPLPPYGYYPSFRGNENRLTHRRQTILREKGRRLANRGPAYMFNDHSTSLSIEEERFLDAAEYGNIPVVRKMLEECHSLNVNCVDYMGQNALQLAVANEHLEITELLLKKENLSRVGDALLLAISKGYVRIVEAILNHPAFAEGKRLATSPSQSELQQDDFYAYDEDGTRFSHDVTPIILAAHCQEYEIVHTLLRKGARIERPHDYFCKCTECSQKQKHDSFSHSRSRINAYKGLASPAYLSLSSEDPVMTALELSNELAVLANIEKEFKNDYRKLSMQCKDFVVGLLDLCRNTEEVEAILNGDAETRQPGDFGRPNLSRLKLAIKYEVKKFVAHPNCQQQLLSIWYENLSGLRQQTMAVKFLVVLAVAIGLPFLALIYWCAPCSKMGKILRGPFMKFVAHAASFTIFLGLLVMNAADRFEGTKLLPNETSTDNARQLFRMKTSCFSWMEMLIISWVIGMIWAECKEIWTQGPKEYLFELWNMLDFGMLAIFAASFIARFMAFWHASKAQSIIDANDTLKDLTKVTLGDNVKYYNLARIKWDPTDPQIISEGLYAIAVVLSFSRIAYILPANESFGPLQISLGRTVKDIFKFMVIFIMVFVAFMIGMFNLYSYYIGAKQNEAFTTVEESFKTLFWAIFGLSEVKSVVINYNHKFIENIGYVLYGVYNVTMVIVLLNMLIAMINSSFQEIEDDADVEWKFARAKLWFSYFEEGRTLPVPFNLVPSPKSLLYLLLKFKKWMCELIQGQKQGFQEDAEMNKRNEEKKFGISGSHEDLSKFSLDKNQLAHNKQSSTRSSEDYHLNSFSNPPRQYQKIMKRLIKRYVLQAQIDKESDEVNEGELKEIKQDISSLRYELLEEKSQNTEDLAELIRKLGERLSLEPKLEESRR
Chain of Short transient receptor potential channel 4 (Mus musculus) (Q9QUQ5 whole entry, looked up): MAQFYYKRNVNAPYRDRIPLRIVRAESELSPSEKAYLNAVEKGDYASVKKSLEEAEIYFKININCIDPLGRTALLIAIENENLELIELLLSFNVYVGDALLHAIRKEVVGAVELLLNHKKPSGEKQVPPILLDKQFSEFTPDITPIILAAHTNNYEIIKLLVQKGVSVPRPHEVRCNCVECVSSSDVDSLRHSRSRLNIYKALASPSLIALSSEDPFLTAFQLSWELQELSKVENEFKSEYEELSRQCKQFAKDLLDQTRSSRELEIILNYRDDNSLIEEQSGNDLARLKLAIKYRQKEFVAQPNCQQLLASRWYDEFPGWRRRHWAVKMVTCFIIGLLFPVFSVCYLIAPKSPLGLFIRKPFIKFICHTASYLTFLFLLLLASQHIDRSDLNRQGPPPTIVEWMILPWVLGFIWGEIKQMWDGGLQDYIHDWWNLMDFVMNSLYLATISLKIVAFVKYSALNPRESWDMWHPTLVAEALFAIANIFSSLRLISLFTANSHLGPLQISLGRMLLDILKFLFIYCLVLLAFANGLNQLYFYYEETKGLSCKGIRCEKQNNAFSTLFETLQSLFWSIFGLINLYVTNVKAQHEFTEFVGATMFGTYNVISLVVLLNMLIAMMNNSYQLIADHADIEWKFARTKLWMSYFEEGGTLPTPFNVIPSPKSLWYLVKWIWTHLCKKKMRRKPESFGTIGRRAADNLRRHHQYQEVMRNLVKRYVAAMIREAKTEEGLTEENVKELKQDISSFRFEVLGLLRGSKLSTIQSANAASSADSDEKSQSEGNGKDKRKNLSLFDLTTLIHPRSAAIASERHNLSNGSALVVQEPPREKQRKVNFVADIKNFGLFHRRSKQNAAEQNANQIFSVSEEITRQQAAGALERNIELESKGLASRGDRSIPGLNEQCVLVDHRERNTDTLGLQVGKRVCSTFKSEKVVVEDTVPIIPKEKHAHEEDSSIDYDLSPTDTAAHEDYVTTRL

O=C(c1ccc(Cl)c(Cl)c1)N(Cc1ccco1)c1ccc(O)cc1
active: [5] 94% | [13] 32%
inactive: all other assays above

CCC(C)[C@H](Nc1nc(-c2ccccc2)nc2c1oc1ccccc12)C(=O)O (stereo not given in full)
active: [5] 89%
inactive: all other assays above

Cc1ccc(O)c(Sc2cc(C)ccc2O)c1
active: [5] 97% | [9] 44.5% | [13] 13.7%
inactive: all other assays above

Cc1ccc(NC(=O)CN2CCc3ccccc3C2)cc1F
active: [5] 88%
inactive: all other assays above

CCOC(=O)C1=C(C)NC(=O)CC1c1cc2c(cc1[N+](=O)[O-])OCO2 (stereo not given)
active: [5] 71% | [6] 40% | [13] 20.2%
inactive: all other assays above

COc1ccc([N+](=O)[O-])cc1NCc1ccco1
active: [5] 69%
inactive: all other assays above

COc1ccccc1N1CCN(CC(C)N(C(=O)C2CCCCC2)c2ccccn2)CC1 (stereo not given)
active: [5] 93% | [6] 52% | [13] 1.31%
inactive: all other assays above

c1ccc2c(N3CCCCC3)nc(N3CCOCC3)nc2c1
active: [5] 84% | [13] 30.8%
inactive: all other assays above

Cc1cc(OCc2cc(C(=O)NCC3(C)COC3)no2)cc(C)c1Cl
active: [5] 66% | [13] 40.6%
inactive: all other assays above

COCCn1c(SCc2ccc(OC)c(F)c2)nc2ccccc2c1=O
active: [5] 95% | [13] 16.1%
inactive: all other assays above

Oc1ccc(CN2CCCCC2)nc1-c1ccccc1
active: [5] 92% | [6] 43% | [13] 31.7%
inactive: all other assays above

Clc1ccc(-c2csc3ncnc(NCCN4CCOCC4)c23)cc1
active: [5] 79% | [6] 50% | [13] 38%
inactive: all other assays above

O=C(Nc1ccccc1N1CCN(C(=O)c2ccccc2)CC1)c1ccc(Br)o1
active: [5] 82% | [6] 57% | [13] 31.6%
inactive: all other assays above

NC(=O)c1nsc(C(=O)N(Cc2ccco2)C(C(=O)NCc2ccc(F)cc2)c2ccc(O)cc2)c1N (stereo not given)
active: [5] 84% | [6] 55% | [13] 25.1%
inactive: all other assays above

Cc1ccc(C)c2c(N)c3c(nc12)CCCCC3 (tested in a mixture with another compound)
active: [5] 97% | [6] 69% | [9] 33.5% | [13] 8.52%
inactive: all other assays above

COc1ccccc1CNCc1ccc(OC)c2ccccc12
active: [5] 96% | [13] 31%
inactive: all other assays above

Cc1nn(-c2nc3ccccc3n2Cc2ccccc2)c2c1C(=O)CC(C)(C)C2
active: [5] 72% | [13] 13.5%
inactive: all other assays above

CCN(CC)c1ncnc2scc(C3COc4ccccc4O3)c12 (stereo not given)
active: [5] 86% | [13] 33%
inactive: all other assays above

COCC(C)NC(C(=O)Nc1ccc(Cl)c([N+](=O)[O-])c1)c1ccccc1 (stereo not given)
active: [5] 87%
inactive: all other assays above

Cn1c(-c2ccccc2)cnc1NCc1ccccc1
active: [5] 86% | [6] 44% | [13] 38.6%
inactive: all other assays above

O=C(OCC(=O)N1CCc2ccccc2C1)c1cccc([N+](=O)[O-])c1
active: [5] 95% | [6] 47% | [13] 40.7%
inactive: all other assays above

CN(C)CCCNc1c2ccccc2nc2ccccc12
active: [5] 94% | [6] 62% | [13] 22.7%
inactive: all other assays above

COc1ccc(F)cc1C(=O)C1CCCN(Cc2ccc3c(c2)OCCO3)C1 (stereo not given)
active: [5] 94% | [13] 38.7%
inactive: all other assays above

COc1ccc(Nc2nc(N)c3ccccc3n2)c(OC)c1
active: [5] 93% | [13] 26.1%
inactive: all other assays above

Cc1cc(Nc2ccccc2)nc2cc(O)ccc12
active: [5] 93% | [6] 52% | [13] 14.4%
inactive: all other assays above

CC(=O)Nc1cccc(C(=O)NCC2(N3CCCCC3)CCCCC2)c1
active: [5] 89%
inactive: all other assays above

CC1CCN(CCOCCOc2ccccc2-c2ccccc2)CC1
active: [5] 101% | [6] 57% | [13] 28.2%
inactive: all other assays above

CC(C)Sc1nc2sc3c(c2c2nnc(SCC(=O)NCc4ccco4)n12)CCCC3
active: [5] 78% | [13] 16.9%
inactive: all other assays above

Cc1nc2ccccc2n1Cc1ccc(Br)cc1
active: [5] 96% | [6] 74% | [13] 9.19%
inactive: all other assays above

CCOC(=O)c1c(NC(=O)C(C)Sc2nnc(C)c(=O)[nH]2)sc2c1CCCC2 (stereo not given)
active: [5] 77% | [6] 87% | [13] 28.1%
inactive: all other assays above
